HSF1 inhib: HSF1 inhibition. hit rate 0.77% among 300,000. NIH3T3-HGL HSE-luciferase, MG132-induced, luminescence 8 h; hits give low values. activity change, negative = inhibition, % at 7.5 µM (by protocol);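 active = more than half of replicate wells show activity change below -50%, luminescence cut by over half; inconclusive = some wells, but at most half, below -50%; inactive = no replicate well below -50%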;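 also: luciferase reports HSF-1 transcriptional activity via heat shock element; 0% = median of DMSO wells and -100% = zero luminescence signal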
HSF1 activator: increases HSF-1 driven luciferase reporter signal. NIH3T3-HGL HSF-1 luciferase reporter, MG132, 8 h; 100% = twice DMSO control signal. activation, % at 9 µM. hit rate 1.7% among 300,000;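 active = mean replicate activation of at least 50% with a set share of replicates each reaching 50%; inconclusive = only one of those two conditions met; inactive = mean below 50% and too few replicates reaching it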;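 also: 0% = median of the neutral control wells and 100% = twice that signal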
HSP90 refold inh: HSP90 refolding inhibition in rabbit reticulocyte lysate. inhibition, % at 5.6 µM. luciferase refolding luminescence, 3 h. hit rate 0.91% among 290,000;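 active = inhibition above the screen-wide mean plus 3 SD, computed separately per campaign, cut at about 16% in these data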;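 also: 0% = DMSO wells and 100% = 60 µM geldanamycin wells; inhibitors lower the luminescence because luciferase stays unfolded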
MPTP block: blocks calcium-induced mitochondrial swelling; inhibition, % at 10 µM; AID 602449; isolated mouse mitochondria, Ca2+ swelling absorbance, 30 min; hit rate 1.4% among 360,000;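 active = inhibition of 50% or more, scaled per plate between neutral and stimulator controls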;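 also: 0% = DMSO wells given calcium and 100% = 1 mM EGTA wells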
Platelet DG rel: modulates dense granule release in human platelets; human platelet-rich plasma, SFLLRN dense granule ATP release, luminescence; inhibition, %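 (compounds screened at 7.5 µM in platelet-rich plasma)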; hit rate 0.22% among 300,000; AID 1663;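 active = mean replicate score, as percent of positive control, at or above 50; inconclusive = mean below 50 but at least one replicate at or above 50; inactive = mean and every replicate below 50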
dFosB act: mouse delta FosB homodimer activation. P13346. purified delta FosB, TAMRA-CDK5 oligo fluorescence polarization; percent of positive-control signal above neutral wells. activation, % at 25 µM. hit rate 0.99% among 340,000;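 active = mean activation above about 17%, with every replicate also reaching it, limit read from the data, passing the limit was not always enough; inconclusive = only one of the two conditions met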
Target sequence (P13346 whole entry, looked up): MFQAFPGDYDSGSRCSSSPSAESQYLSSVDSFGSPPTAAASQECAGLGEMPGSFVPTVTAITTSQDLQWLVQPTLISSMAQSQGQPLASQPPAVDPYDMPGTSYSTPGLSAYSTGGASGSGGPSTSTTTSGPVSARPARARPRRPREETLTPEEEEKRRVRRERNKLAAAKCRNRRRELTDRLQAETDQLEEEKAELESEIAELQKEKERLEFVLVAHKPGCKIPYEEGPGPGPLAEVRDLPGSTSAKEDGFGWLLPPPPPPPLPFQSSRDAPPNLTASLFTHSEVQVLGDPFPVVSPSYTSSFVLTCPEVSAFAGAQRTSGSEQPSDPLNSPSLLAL
* = called active by the depositor; u = inconclusive; x = not tested or not shown. This is a sample that favours compounds with a hit; in the whole collection about 4.9% have one here.

SMILES | HSF1 inhib | HSF1 activator | HSP90 refold inh | MPTP block | Platelet DG rel | dFosB act
CCCCn1c(N)c(N(CC(C)C)C(=O)CCN2C(=O)C3CC=CCC3C2=O)c(=O)[nH]c1=O (stereo not drawn) | x | x | x | 0 | x | x
COc1ccc(NC(=O)CSc2nnc(Cn3cnc([N+](=O)[O-])n3)n2C)cc1 | 34 | 67* | -4 | 1 | -26 | -2
CC(=O)c1cc2cccc(OC3(C)CCN(Cc4ccc(-c5ccccn5)cc4)C3)c2o1 (stereo not drawn) | x | x | x | -1 | x | x
CCN1C(=NCCc2cccs2)N[C@@H](c2cccs2)C(C(=O)OC)=C1C | -60* | -69 | 0 | 2 | -3 | 2
O=C1C(C=Nc2ccccc2O)=C(O)c2ccccc21 | 15 | 36 | 17* | 2 | 13 | -11
O=C(NCc1cccc(C(F)(F)F)c1)c1ccc2nc([C@@H]3O[C@H](CO)[C@@H](O)[C@H]3O)[nH]c2c1 | x | x | x | 0 | x | x
CN(C1CCCCC1)S(=O)(=O)c1ccc2c(c1)c(=O)c(C(=O)O)cn2C | x | x | x | -1 | x | x
CC(=O)Nc1ccc(CN(C)c2c(C)nc3ccc(C(=O)N4CCN(C(C)=O)CC4)cn23)cc1 | x | x | x | -1 | x | x
Cn1c(COc2ccccc2Br)nc2ccccc21 | 49 | 70* | 1 | 1 | -2 | 3
COc1ccc(C(C(=O)NC2CCCC2)N(Cc2ccccc2)C(=O)c2snc(C(N)=O)c2N)cc1OC (stereo not drawn) | 18 | 52* | 0 | -1 | 14 | -1
COc1ccc2c(COC(=O)c3n[nH]c4ccccc34)cc(=O)oc2c1 | 49 | 63* | 0 | 3 | 6 | -11
O=C(O)c1ccc(NC(=S)NCc2ccccc2)cc1 | 5 | 8 | 1 | -1 | -4 | -5
COc1cc(NC(=O)c2ccc(C)cc2)c(OC)cc1NC(=O)CN1CCOCC1 | 52 | 60* | 1 | -1 | -50 | -8
C/C(=N\N(C)C)C1=C(O)c2ccccc2C1=O | 1 | 2 | -4 | -1 | -8 | 2
CCOC(=O)C1CCCN(C(=O)c2ccc(S(=O)(=O)N3CCCC3)cc2)C1 (stereo not drawn) | -4 | 0 | x | 1 | 3 | 0
COc1cc2[nH]c(=S)nc(NCc3cccs3)c2cc1OC | 61 | 123* | -2 | 0 | 14 | 0
CCn1c(SCC(=O)N2CCOCC2)nc2sc3c(c2c1=O)CCCC3 | 4 | -16 | 2 | -2 | -50 | -3
COc1ccccc1CNC(=O)CCNC(=O)N1CC(=O)Nc2ccccc21 | 4 | 4 | -3 | -1 | 8 | 4
Cc1ccc(C(=O)N2CCN(c3ccccc3F)CC2)cc1NC1=NC2CS(=O)(=O)CC2S1 (stereo not drawn) | 0 | 4 | -4 | -2 | -2 | -6
O=S(=O)(Nc1ccccc1Cl)c1ccc(-c2ccccn2)s1 | 2 | 0 | x | 4 | 7 | 0
CC1(C)CC(=O)C(N=Nc2ccc(Br)cc2)=C(O)C1 | 2 | 14 | 15 | 2 | -20 | x
COc1ccc(-c2sc3ccccc3c2-c2ccc(OCCN(C)C)cc2)cc1 | x | x | x | 0 | x | 25*
O=C(Nc1cccc(NC(=O)c2cccs2)c1)c1ccc2c(c1)OCCO2 | 5 | 22 | -2 | 2 | -3 | -9
Cc1ccc(NC(=O)CSCc2cc(=O)n3cc(C)sc3n2)c(C)c1 | -59* | -69 | -1 | 1 | 0 | -1
CCOc1ccccc1N1CC(C(=O)Nc2nccs2)CC1=O (stereo not drawn) | -9 | -2 | -5 | 0 | 52* | 3
SMILES | HSF1 inhib | HSF1 activator | HSP90 refold inh | MPTP block | Platelet DG rel | dFosB act
Cc1ccc(C(=O)Nc2ccc3nc(C)sc3c2)o1 | x | x | x | 0 | x | x
O=C(NN/C(=N/S(=O)(=O)c1ccc(Cl)cc1)c1ccccc1)c1ccc(O)cc1 | 33 | 60* | 3 | -1 | 39 | -8
CN1CCC(=NNc2ccc(S(=O)(=O)N3CCOCC3)cc2[N+](=O)[O-])CC1 | 47 | 98* | -3 | 0 | -9 | 10
Cc1ccc(/C=C2\SC(=S)N(CCC(=O)NNC(=O)c3ccccc3O)C2=O)cc1 | -14 | -3 | 6 | 4 | 4 | 66*
COc1ccc(C(=O)CC(=O)C(=O)Nc2cc(OC)c(OC)c(OC)c2)cc1 | 43 | 77* | 0 | 4 | 1 | -10
CCCCCCCCCCCCCCCC[N+](C)(C)Cc1ccc(F)cc1 | x | x | x | 4 | x | -163
Cc1ccc(C)c2sc(NC(=O)c3ccc(N4C(=O)CCC4=O)cc3)nc12 | -4 | 4 | 0 | 2 | -69 | -7
CCCCN(CC)CCCNC(=O)c1ccc(CS(=O)(=O)c2ccccc2C)o1 | -4 | -6 | -6 | -2 | 5 | -16
O=C(Nc1cc(C(=O)N2CCN(c3ccccc3O)CC2)ccc1Cl)c1cccs1 | -3 | 1 | x | -2 | 2 | -5
O=C(Nc1cccc(Cl)c1)Nc1ccon1 | -2 | -2 | -4 | 18 | -4 | -6
COc1ccc(C)cc1S(=O)(=O)N1CCC(C(=O)NCCc2ccccc2)CC1 | -4 | 8 | 3 | 0 | 7 | -9
C#CC(=O)N(c1cc(OC)ccc1OC)C(C(=O)NC1CCCC1)c1cccs1 (stereo not drawn) | -90* | -91 | 11 | -2 | -1 | -23
O=C(NCCCN1CCOCC1)c1[nH]c(C(F)(F)F)nc1-c1ccccc1 | x | x | x | -1 | x | x
CCc1ccc(N(C(=O)c2snc(C(N)=O)c2N)C(C(=O)NC2CCCC2)c2ccncc2)cc1 (stereo not drawn) | 11 | -2 | 0 | 2 | 6 | -2
CCOc1ccccc1N1C(=O)c2ccc(S(=O)(=O)c3ccc(C(=O)O)cc3)cc2C1=O | -4 | -8 | 3 | -1 | 7 | -2
O=C(/C=C/c1cccc(Cl)c1)NCc1cccs1 | 20 | 52* | 0 | 8 | -3 | -7
COc1ccc(Cn2c(CCC(=O)Nc3ccc(C)cc3)nc3cccnc32)cc1 | 29 | 54* | -1 | -1 | -2 | 2
O=C(CCN1C(=O)/C(=C/c2cccs2)SC1=S)Nc1ccccc1O | 43 | 69* | -1 | 10 | -8 | 21*
O=C(CS(=O)c1ccc(C(F)(F)F)cc1[N+](=O)[O-])Oc1ccc(Cl)cc1 (stereo not drawn) | 65 | 73* | 7 | 4 | 6 | -6
O=C(c1ccc(=O)[nH]c1)N1CCN(S(=O)(=O)c2ccc3ccccc3c2)CC1 | x | x | x | -1 | x | -9
Cn1c2c(c3ccccc31)CCN=C2c1ccccc1 | -2 | -9 | x | 0 | 4 | 5
O=C(Nc1ccc2c(c1)OCO2)c1cc(-c2ccccc2Cl)on1 | 14 | 57* | 1 | 0 | 14 | 13
COc1cccc(C(NC(C)=O)c2nc(-c3ccc(N(C)C)cc3)cs2)c1 (stereo not drawn) | x | x | x | 2 | x | x
COc1cccc(NC(=O)n2ncc3c(C)cccc32)c1 | 3 | 2 | 35* | 0 | 37 | -8
O=C(Nc1cccc2ccccc12)c1ccc([N+](=O)[O-])s1 | 41 | 71* | 3 | 27 | 9 | -3
Cc1ccc(/C=C2\SC(=S)N(CCC(=O)NNC(=O)c3ccc(O)cc3)C2=O)cc1 | -7 | -13 | -1 | 43 | 1 | 144*
